This note sets out measurements from the supplement of paper PMC7380943.
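Note: compound given one day before doxycycline, which switches on I-SceI endonuclease expression to create double-strand breaks within the integrated reporter.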

For the assay, the system named is CLZ3 (HCA2 human fibroblast dual HR-NHEJ reporter). Put plainly: HR repair efficiency (tdTomato+ cells) relative to control (log10 fold); higher = more homologous recombination. The following applies: 5 µM; doxycycline 0.5 ug/mL.
On to `O=C1C[C@@H](c2ccc(O[C@@H]3O[C@H](CO)[C@@H](O)[C@H](O)[C@H]3O)cc2)Oc2cc(O)ccc21` [Liquiritin], for which the “HR repair efficiency (log10)” value was -0.0906.

`O=c1c(-c2ccc(O[C@@H]3O[C@H](CO)[C@@H](O)[C@H](O)[C@H]3O)cc2)coc2cc(O)cc(O)c12` [Sophoricoside]: the “HR repair efficiency (log10)” value is 0.0013.

As to `C[C@@H]1[C@H]2[C@H](O[C@@H]3O[C@H](CO)[C@@H](O)[C@H](O)[C@H]3O)OC=C(C(=O)O)[C@H]2C[C@@H]1O` [Loganic Acid], the “HR repair efficiency (log10)” value was found to be 0.135.

In the case of `O=C(O)CC(O)C(=O)O` (stereo not given) [Malic Acid], the “HR repair efficiency (log10)” value was -0.141.

`C=C1CCC[C@]2(C)C[C@]3(O)OC(=O)C(C)=C3C[C@@H]12` [Atractylenolide Iii]: the “HR repair efficiency (log10)” value is 0.0542.

In the case of `COc1cc(C2Oc3cc([C@H]4Oc5cc(O)cc(O)c5C(=O)[C@@H]4O)ccc3OC2CO)ccc1O` (stereo not given in full) [Silybin (Silymarin)], the “HR repair efficiency (log10)” value amounted to 0.183.

As for `O=C(/C=C/c1ccc(O)c2c1[C@H](C(=O)O)[C@@H](c1ccc(O)c(O)c1)O2)O[C@H](Cc1ccc(O)c(O)c1)C(=O)O` [Lithospermic acid], the “HR repair efficiency (log10)” value came out at 0.0325.

With `Cc1cc(=O)c2c(O)c3c(cc2o1)OC(C)(C)[C@@H](O[C@@H]1O[C@H](CO)[C@@H](O)[C@H](O)[C@H]1O)C3` [Sec-O-Glucosylhamaudol], the “HR repair efficiency (log10)” value was -0.0801.

`C[C@@]12C[C@@]3(O)O[C@@H](O1)[C@]1(COC(=O)c4ccccc4)[C@H]3C[C@@]12O[C@@H]1O[C@H](CO)[C@@H](O)[C@H](O)[C@H]1O` [Paeoniflorin]: the “HR repair efficiency (log10)” value was determined as 0.213.

As for `C=C1C[C@@]23CC[C@H]4[C@@](C)(CCC[C@@]4(C)C(=O)O[C@@H]4O[C@H](CO)[C@@H](O)[C@H](O)[C@H]4O)[C@@H]2CC[C@]1(O[C@@H]1O[C@H](CO)[C@@H](O)[C@H](O)[C@H]1O)C3` [Rubusoside], the “HR repair efficiency (log10)” value stood at 0.0779.

Consider `C=C1C(=O)O[C@@H]2/C=C(\C)CC/C=C(\C)CC[C@@H]12` [Costunolide], for which the “HR repair efficiency (log10)” value was 0.07.

With `COC(=O)C1=CO[C@@H](O[C@@H]2O[C@H](CO)[C@@H](O)[C@H](O)[C@H]2O)[C@@H]2[C@H](C)O[C@@H](O)C[C@H]12` [Morroniside], the “HR repair efficiency (log10)” value amounted to 0.186.

Turning to `C=C[C@H]1[C@H](O[C@@H]2O[C@H](CO)[C@@H](O)[C@H](O)[C@H]2O)OC=C(C(=O)OC)[C@H]1CCOC(=O)c1cc(O)c(O)c(O)c1` [Cornuside], the “HR repair efficiency (log10)” value stood at 0.162.

Regarding `COc1cc2oc(=O)ccc2c(OC)c1O` [Fraxinol], the “HR repair efficiency (log10)” value turned out to be 0.0872.

In the case of `O=C(C=Cc1ccc(O)c(O)c1)O[C@H]1[C@H](O)C[C@](O)(C(=O)O)C[C@H]1OC(=O)C=Cc1ccc(O)c(O)c1` [Isochlorogenic Acid C (4,5-Di-O-Caffeoylquinic Acid)], the “HR repair efficiency (log10)” value is -0.0644.

On to `O=C(/C=C/c1ccc(O)c(O)c1)O[C@H](C(=O)O)[C@H](OC(=O)/C=C/c1ccc(O)c(O)c1)C(=O)O` [Chicoric Acid], for which the “HR repair efficiency (log10)” value amounted to 0.107.

For the compound `OC[C@H]1O[C@@H](Oc2cc3c(O)cc(O)cc3[o+]c2-c2ccc(O)c(O)c2)[C@H](O)[C@@H](O)[C@@H]1O` [Cyanidin3-o-glucoside], the “HR repair efficiency (log10)” value stood at 0.142.

`COc1ccc([C@@H]2CC(=O)c3c(O)cc(O[C@@H]4O[C@H](CO[C@@H]5O[C@@H](C)[C@H](O)[C@@H](O)[C@H]5O)[C@@H](O)[C@H](O)[C@H]4O)cc3O2)cc1O` [Hesperidin]: the “HR repair efficiency (log10)” value turned out to be 0.258.

In the case of `COc1ccc(C=O)c(O)c1` [4-Methoxysalicylaldehyde], the “HR repair efficiency (log10)” value was -0.0885.

Regarding `Oc1cc(O)c2c(c1)O[C@H](c1ccc(O)c(O)c1)[C@H](O)C2` [Epicatechin (EC)], the “HR repair efficiency (log10)” value is -0.306.

Consider `O=C(O)/C=C/c1ccc(O)cc1` [P-Coumaric Acid], for which the “HR repair efficiency (log10)” value came out at 0.212.

With `O=C(O)C1=CO[C@@H](O[C@@H]2O[C@H](CO)[C@@H](O)[C@H](O)[C@H]2O)[C@@H]2C(CO)=CC[C@H]12` [Geniposidic acid], the “HR repair efficiency (log10)” value is -0.00169.

As for `CC12CCC(CC1=O)C2(C)C` (stereo not given) [Camphor], the “HR repair efficiency (log10)” value is -0.0168.

For `COC(=O)[C@H](c1ccccc1Cl)N1CCc2sccc2C1` [Clopidogrel bisulfate], the “HR repair efficiency (log10)” value was found to be 0.138.

On to `OCC1=C[C@@H](O)[C@@H]2C=CO[C@@H](O[C@@H]3O[C@H](CO)[C@@H](O)[C@H](O)[C@H]3O)[C@H]12` [Aucubin], for which the “HR repair efficiency (log10)” value amounted to 0.121.

Consider `CC(C)(O[C@@H]1O[C@H](CO)[C@@H](O)[C@H](O)[C@H]1O)[C@H]1Cc2cc3ccc(=O)oc3cc2O1` [Nodakenin], for which the “HR repair efficiency (log10)” value was determined as 0.0112.

For `COC(=O)C1=CO[C@@H](O)[C@@H]2C(CO)=CC[C@H]12` [Genipin], the “HR repair efficiency (log10)” value is 0.00524.

`O=C1c2c(O)cc(O)cc2OC(c2ccc(O)c(O)c2)C1O` (stereo not given) [Taxifolin]: the “HR repair efficiency (log10)” value was -0.0702.

Turning to `COc1cc(C2Oc3cc([C@H]4Oc5cc(O)cc(O)c5C(=O)[C@@H]4O)ccc3OC2CO)ccc1O` (stereo not given in full) [Silymarin Ⅱ], the “HR repair efficiency (log10)” value was -0.127.

Take `C=C1CC[C@@H]2[C@](C)(CO)[C@H](O)CC[C@@]2(C)[C@@H]1C/C=C1/C(=O)OC[C@H]1O` [Andrographolide]: the “HR repair efficiency (log10)” value is 0.266.

In the case of `C/C=C/c1cc(OC)c2c(c1)[C@H](C)[C@@H](c1ccc3c(c1)OCO3)O2` [Licarin B], the “HR repair efficiency (log10)” value turned out to be 0.192.

Regarding `C=CCc1ccc(OC)c(OC)c1` [Methyleugenol], the “HR repair efficiency (log10)” value was determined as 0.161.

`COc1cc(O)c2c(=O)c3c(O[C@@H]4O[C@H](CO)[C@@H](O)[C@H](O)[C@H]4O)ccc(O)c3oc2c1` [Swertianolin]: the “HR repair efficiency (log10)” value worked out at 0.201.

For `CC(C)=C1CC[C@@H](C)CC1=O` [Pulegone], the “HR repair efficiency (log10)” value was -0.0589.

On to `C=C1C[C@@]23CC[C@H]4[C@@](C)(CCC[C@@]4(C)C(=O)O[C@@H]4O[C@H](CO)[C@@H](O)[C@H](O)[C@H]4O)[C@@H]2CC[C@]1(O[C@@H]1O[C@H](CO)[C@@H](O)[C@H](O)[C@H]1O[C@@H]1O[C@H](CO)[C@@H](O)[C@H](O)[C@H]1O)C3` [Stevioside], for which the “HR repair efficiency (log10)” value worked out at 0.296.

Consider `COc1cc2ccc(=O)oc2c(OC)c1O` [Isofraxidin], for which the “HR repair efficiency (log10)” value was -0.153.

`CC1(C)CCC2(CO)C(=C3C=CC4C5(C)CCC(OC6OC(COC7OC(CO)C(O)C(O)C7O)C(OC7OC(CO)C(O)C(O)C7O)C(O)C6O)C(C)(CO)C5CCC4(C)C3(C)CC2O)C1` (stereo not given) [Clinopodiside A]: the “HR repair efficiency (log10)” value stood at 0.0428.

With `O=C(O)c1ccccc1` [Benzoic Acid], the “HR repair efficiency (log10)” value came out at 0.137.

Consider `CC1(C)CC[C@]2(C(=O)O)CC[C@]3(C)C(=CC[C@@H]4[C@@]5(C)CC[C@H](O)C(C)(C)[C@@H]5CC[C@]43C)[C@@H]2C1` [Oleanolic Acid], for which the “HR repair efficiency (log10)” value came to 0.133.

For the compound `C[C@H]1[C@H](C)CC[C@]2(C(=O)O[C@@H]3O[C@H](CO[C@@H]4O[C@H](CO)[C@@H](O[C@@H]5O[C@@H](C)[C@H](O)[C@@H](O)[C@H]5O)[C@H](O)[C@H]4O)[C@@H](O)[C@H](O)[C@H]3O)CC[C@]3(C)C(=CC[C@@H]4[C@@]5(C)C[C@@H](O)[C@H](O)[C@@](C)(CO)[C@@H]5[C@H](O)C[C@]43C)[C@H]12` [Madecassoside], the “HR repair efficiency (log10)” value came out at 0.19.
